# NS1 inh – qHTS Assay for Inhibitors of Influenza NS1 Protein Function; Potency, µM (doses to about 46.1 µM), inactives show at the highest dose activity, positive = more growth; actives 0.4% (n = 270,000); AID 2326, 2010; calls by dose curve; note: potency is the fitted concentration of half-maximal effect; actives are rising curves; nearly all actives have a fitted effect of over 50% in size
#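 Compounds were scored for reversing the slow growth caused by influenza A NS1 in S. cerevisiae, measured by optical density at 600 nm. Assay medium contained 2% galactose at pH 6.0; NS1-free yeast of the same strain were the positive control.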
# CHX counter – Cycloheximide Counterscreen for Small Molecule Inhibitors of Shiga Toxin | cell reporter, cycloheximide protein synthesis inhibition counterscreen | max response, % | actives 12% (n = 300,000) | AID 2314, 2010; in the data active = max response mostly above about 13%, no sharp cut-off; inactive = mostly below about 14%; note: read at 38.3 µM for the half of the compounds with a filed dose; 0% is about no effect
# SARS PLpro yeast – qHTS of Yeast-based Assay for SARS-CoV PLP | S. cerevisiae expressing SARS-CoV PLpro, growth rescue | Potency, µM (titrated, usually from 32.9 µM), for inactives: top-dose activity, positive = growth rescue, actives largely listed as activators | actives 0.19% (n = 330,000) | AID 485353, 2010; calls by dose curve; note: potency is the fitted concentration of half-maximal effect; 0% is about no effect; nearly all actives have a fitted effect of over 55% in size
# Shiga toxin inh – A qHTS for Small Molecule Inhibitors of Shiga Toxin; inhibition, % at 38.7 µM; Vero cells, Shiga toxin protein synthesis inhibition reporter; AID 2315, 2010; actives 9.2% (n = 290,000); in the data active = inhibition mostly above about 28%, no sharp cut-off; inactive = mostly below about 43%; note: 0% is about no effect
# Pf growth 96h – Primary qHTS for delayed death inhibitors of the malarial parasite plastid, 96 hour incubation; P. falciparum luciferase reporter growth, 96 h; AID 504834, 2011; actives 6.9% (n = 320,000); Potency, µM (titrated, usually from 28.7 µM), for inactives: top-dose activity change, negative = inhibition, usual class: inhibitors; note: potency is the fitted concentration of half-maximal effect; % is set by controls: 0 for no effect and ±100 for the full control effect
#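 P. falciparum expressing integrated firefly luciferase, in erythrocytes at 2% hematocrit, 0.05% parasitemia, incubated with compounds 96 h at 37 C, 5% CO2. Growth inhibition read as loss of luminescence; two-generation exposure targets delayed-death apicoplast inhibitors.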
# Pf growth 48h – Primary qHTS for delayed death inhibitors of the malarial parasite plastid, 48 hour incubation; Potency, µM (highest dose often 28.7 µM), without a hit: top-dose activity change, negative = inhibition, most hits filed as inhibitors; actives 5.9% (n = 310,000); P. falciparum luciferase growth in erythrocytes, 48 h; note: potency is the fitted concentration of half-maximal effect; % is set by controls: 0 for no effect and ±100 for the full control effect
#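 Here the parasites carry a stable luciferase gene and grow inside erythrocytes in Albumax-based RPMI medium with compound for one erythrocytic cycle. Activity is scored as loss of luminescent signal.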
# The depositor's hits bear a star; ? = inconclusive; . = no result given. An excerpt weighted towards active compounds, which were near 21% of everything screened. Unless noted, calls come from the whole dose curve; as a rule, active = well fitted inhibition curve with a large enough effect; inconclusive = small, poorly fitted or top-dose-only effect, or another doubt; inactive = no such curve, though single readings can be large or run the other way.
SMILES,NS1 inh,CHX counter,SARS PLpro yeast,Shiga toxin inh,Pf growth 96h,Pf growth 48h
O=C(CN1C(=O)NC2(CCOc3ccccc32)C1=O)c1ccc[nH]1 (configuration not stated),.,.,-9%,.,17%,1%
O=C(CN1C(=O)NC(CCc2ccccc2)C1=O)N1CCCCCC1 (configuration not stated),.,.,2%,.,.,.
O=C(CCCCCN1C(=O)CCC1=O)Nc1ccc(Br)cc1F,-1%,-2,-3%,18,1µM*,19%
COc1ccc(-c2cc3ccccc3oc2=O)cc1NC(=S)NC(=O)c1ccc2c(c1)OCCO2,13%,63*,6%,115*,0%,90%
CN(C(=O)CSc1nnc(Nc2ccccc2F)s1)C1CCS(=O)(=O)C1 (configuration not stated),.,.,0%,.,.,.
O=S(=O)(CCc1nc2ccccc2s1)c1ccc(Cl)cc1,4%,-2,0%,-11,-29%,.
Cn1nccc1C(=O)OCC(=O)Nc1ccccc1,-5%,-5,-4%,27,22%,3%
CCN(c1ccccc1)S(=O)(=O)c1ccc(OC)c(NC(=O)Cc2ccc(F)cc2)c1,.,.,5%,.,10µM*,?
O=C1/C(=C\c2ccsc2)N2CCC1CC2,1%,3,-3%,4,0%,2%
CC(=O)Cc1nsc(NC(=O)c2cccs2)n1,-69%,31*,-5%,16,18%,34%
CC(C)(C)n1cc(C(=O)c2ccccc2)cc1-c1ccccc1,3%,-1,2%,33,?,12µM*
S=C(S)NCCCn1ccnc1,0%,.,.,.,.,.
COc1cccc(Oc2cn[nH]c2-c2ccc(O)cc2O)c1,-53%,-1,-2%,-4,19%,5.2µM*
CCOC(=O)C1CCN(C(c2cc3ccc(C)cc3[nH]c2=O)c2nnnn2C2CCCCC2)CC1 (configuration not stated),-47%,-1,9%,-1,.,1µM*
C=CCN1C(=O)[C@@H]2Cc3c([nH]c4ccccc34)C(c3cc(OC)c(OC)c(OC)c3)N2C1=S (some centres not stated),1%,0,0%,-8,?,8.3µM*
CCOc1ccc(-n2c(Cc3cc(=O)[nH]c(=O)[nH]3)nnc2SC(C)C)cc1,?,2,-8%,2,?,2%
CC1=C(CC[C@H](C)CO)O[C@@H]2C[C@@H]3[C@H]4CC[C@H]5C[C@@H](O)CC[C@]5(C)[C@@H]4CC(=O)[C@@]3(C)[C@@H]12,-11%,.,.,.,.,.
CC(=O)OCC1=C(C(=O)O)N2C(=O)C(NC(=O)CCn3nc(C(F)(F)F)c(Br)c3C3CC3)C2SC1 (configuration not stated),.,-2,0%,23,18%,7%
O=C(CSc1nc2ccccc2[nH]1)Nc1c(F)c(F)c(F)c(F)c1F,.,11,-2%,1,-21%,34%
COc1ccc(N2CCN(C(c3ccccc3)c3nnnn3Cc3ccc(F)cc3)CC2)cc1 (configuration not stated),5%,-3,-3%,16,.,9.3µM*
COc1ccc(-c2cc(-c3ccccc3)nc(SCC(=O)Nc3ncc(C)s3)c2C#N)cc1,24%,-1,21%,-6,?,8.3µM*
COC(=O)C1=C(N)OC(C)=C(C(C)=O)C12C(=O)N(C)c1ccccc12 (configuration not stated),-1%,-8,1%,-16,8.3µM*,6%
CN(C(=O)COC(=O)c1cc([N+](=O)[O-])ccc1Cl)c1ccccc1,-2%,-3,-1%,-4,19%,7%
CS(=O)(=O)N1CC(C(=O)NC2CC2)Oc2ccc(Cl)cc21 (configuration not stated),7%,-1,-2%,-19,?,-2%
OC1(c2ccccc2)CCN(Cc2ccccc2)C2CCCCC21 (configuration not stated),-7%,-3,-15%,-2,62%,10µM*
SMILES,NS1 inh,CHX counter,SARS PLpro yeast,Shiga toxin inh,Pf growth 96h,Pf growth 48h
CC[C@@]1(c2ccccc2OC)C(=O)N(C(=O)OC)N1C(=O)OC,3%,25*,4%,24*,?,-20%
CCCCOc1ccc(-c2nnn(CC(=O)Nc3ncc(CC(=O)OCC)s3)n2)cc1,-27%,-2,-1%,14,?,?
O=C1/C(=C\c2ccc(O)cc2)SC(=S)N1/N=C/c1ccc(O)cc1,1%,12*,-1%,26,-8%,0%
Cc1cc(Cl)ccc1OCC(=O)NCCOC(=O)Nc1sc(=S)n(C)c1C,2%,-1,2%,-10,4.7µM*,7%
O=C(O)c1ccc(-n2cccc2/C=C2/NC(=O)N(c3cccc(Cl)c3)C2=O)cc1,.,-2,5%,-17,3%,-1%
Cc1ccc(S(=O)(=O)N(C)C)cc1NC(=O)CCNC(=O)c1ccccc1Cl,7%,3,19%,-15,39%,10%
CCOc1ccc(Nc2ncnc3c2cnn3Cc2ccccc2)cc1,-14%,9,-10%,3,?,?
COc1ccc(SCCc2nnc(-c3ccccc3)o2)cc1,-43%,10,-3%,18,5%,9%
Cc1ccc(Cl)cc1N1CCN(C(=O)CN(c2ccccc2)S(=O)(=O)N(C)C)CC1,.,4,-1%,-4,-77%,?
O=C1CN(C(=O)COC(=O)c2c(F)cccc2Cl)c2ccccc2N1,.,.,-7%,.,.,.
COc1ccc(-c2nc3c(-c4ccc(F)cc4)cnn3cc2C)cc1F,1%,2,1%,-3,?,?
Fc1ccc(CSc2nsc(SCc3ccc(F)cc3)n2)cc1,4%,11,-6%,-41,.,0%
CCc1ccc2c(CN3CC=C(c4ccccc4)CC3)cc(=O)oc2c1,5%,8,8%,-38,?,?
CC(C)(C)C(O)C(Cc1ccccc1Cl)n1cncn1 (configuration not stated),-85%,-3,-5%,3,?,?
O=S(=O)(NC1CCCC1)c1cccc(-c2nnc(-c3ccccc3)o2)c1,8%,30*,1%,7,?,.
O=C(Nc1ccc2c(c1)OCCO2)c1ccccn1,0%,12*,-13%,31,420%,375%
CCCCCCCCCCCCCCCC[N+](C)(C)C,.,.,.,.,2.9µM*,4.1µM*
N#CC1(NC(=O)CSc2nnc(Nc3ccccc3F)s2)CCCC1,.,.,-5%,.,12µM*,?
C/C(=N\Nc1ccccc1)c1cc2ccccc2oc1=O,-5%,19,-3%,25,?,42%

# Compound activity: PubChem BioAssay, National Center for Advancing Translational Sciences (NCATS)
